Assay outcomes deposited in PubChem BioAssay by National Center for Advancing Translational Sciences (NCATS).
HCMV antiviral: inhibitors of human cytomegalovirus; HFF cells, HCMV-luciferase reporter, 72 h; stronger effect = lower value; activity change, negative = inhibition, % at 57.5 µM; 410,000 compounds, 4.5% hits; in the data active = activity change below about -60%; inconclusive = no clear call, values can overlap the other calls; inactive = above about -39%
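Two compound doses tested in HFFs infected with HCMV-luciferase, MOI 1 PFU/cell, 72 h at 37C. Lysate luminescence read with OneGlo; data normalized against buffer-only and 10uM Salinomycin inhibitor controls.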
FBPA Giardia inh: blocks Giardia fructose-bisphosphate aldolase activity; 290,000 compounds, 0.71% hits; A8B2U2; purified Giardia FBPA; Potency, µM (top dose mostly 59.6 µM), inactives show at the top dose activity, negative = inhibition, most hits filed as inhibitors; AID 2451; also: potency is read from the fitted curve at half-maximal effect; nearly all actives have a fitted effect of over 55% in size
Target sequence (A8B2U2 whole entry, looked up): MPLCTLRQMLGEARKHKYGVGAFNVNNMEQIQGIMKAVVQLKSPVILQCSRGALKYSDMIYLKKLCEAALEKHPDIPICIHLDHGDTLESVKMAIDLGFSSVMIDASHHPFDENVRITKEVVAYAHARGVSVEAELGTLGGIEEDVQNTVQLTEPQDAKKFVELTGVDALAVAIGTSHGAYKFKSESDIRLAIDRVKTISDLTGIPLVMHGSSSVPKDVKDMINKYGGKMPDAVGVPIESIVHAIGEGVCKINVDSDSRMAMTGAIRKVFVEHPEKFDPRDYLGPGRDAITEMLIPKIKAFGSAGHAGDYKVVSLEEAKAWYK
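Giardia FBPA (40 nM reagent) was preincubated 10 min at RT with compound (up to 57.5 uM final), then substrate plus GAPDH/TPI/NAD/arsenate coupling system with diaphorase/resazurin was added; resorufin fluorescence (525/598 nm) was read after 20 min.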
TbPYK inhibitor: inhibitors of Trypanosoma brucei pyruvate kinase. Q57TT1. TbPYK enzyme, Kinase-Glo Plus ATP luminescence, 45 min. Potency, µM (top dose mostly 76.8 µM), inactives show at the top dose activity, negative = inhibition, actives largely listed as inhibitors. 410,000 compounds, 0.12% hits; also: potency is read from the fitted curve at half-maximal effect; nearly all actives have a fitted effect of over 50% in size
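Glycolytic pyruvate kinase of T. brucei was incubated with substrate, test compound and 130 uM ADP for 45 minutes at room temperature. Luminescent Kinase-Glo Plus signal was measured after 10 minutes.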
FMDV antiviral: antivirals against foot and mouth disease virus; Potency, µM (top dose mostly 57.9 µM), for the others: at the top dose activity change, negative = inhibition, most hits filed as inhibitors; AID 1159524; FMDV antiviral cell-based qHTS; 410,000 compounds, 1.2% hits; calls by dose curve; tested in HEK293T cells; also: read-out not given here; potency is read from the fitted curve at half-maximal effect; nearly all actives have a fitted effect of over 45% in size
RE007 growth inh: less growth of the S. pombe RE007 Vpr strain. AID 651644. Potency, µM (series often up to 92.2 µM), for inactives: at the top dose activity change, negative = less growth, actives largely listed as inhibitors. 360,000 compounds, 0.21% hits. S. pombe RE007 Vpr strain, BacTiter-Glo ATP luminescence, 24 h; active = well fitted falling curve with a large enough effect; inconclusive = small, poorly fitted or top-dose-only effect; inactive = no such curve, though single readings can be large or run the other way; also: potency is read from the fitted curve at half-maximal effect; nearly all actives have a fitted effect of over 50% in size
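Fission yeast strain RE007, carrying one chromosomally integrated HIV-1 vpr copy, was seeded at OD 0.01 in PMG+AL medium with 23 nL pinned compound. After 24 h at 30 °C and 99% humidity, viability was read by BacTiter-Glo luminescence.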
Sm TGR inh: S. mansoni TGR enzyme inhibition; Q962Y6; purified TGR, DTNB reduction, TNB absorbance 405 nm; Potency, µM (series often up to 114 µM), inactives show at the highest dose activity change, negative = inhibition, actives largely listed as inhibitors; 360,000 compounds, 3% hits; AID 485364; also: potency is read from the fitted curve at half-maximal effect; nearly all actives have a fitted effect of over 60% in size
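TGR 20 nM + NADPH 100 uM (dispensed conc.), cpd preinc 15 min RT; start with NADPH (500 uM addition) then DTNB (15 mM addition). Kinetic TNB absorbance, 405 nm filter. Four-parameter Hill fit across titration.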
Starred values were filed as active, the others as inactive; ? = inconclusive; . = no result given; + = active, no number; [ ] = remark or other dose. Hits are enriched below; roughly 7.7% of the tested compounds scored in any of these assays. Unless noted, calls follow the shape of the dose curve; as a rule, active = well fitted curve in the direction sought with a large enough effect; inconclusive = small, poorly fitted or top-dose-only effect, or another doubt; inactive = no such curve, though single readings can be large; an effect the other way counts as inactive or inconclusive. % is scaled to controls: 0 for no effect and ±100 for the full control effect.

SMILES	HCMV antiviral	FBPA Giardia inh	TbPYK inhibitor	FMDV antiviral	RE007 growth inh	Sm TGR inh
COC(=O)N1CCC2(CC1)CCN(c1ccccc1)CC2	.	5.9%	3.1%	-15.9%	.	.
CCCCCCCCCCCCCCCCOCCOCCOCCOCCOCCOCCOCCOCCOCCOCCOCCOCCOCCOCCOCCOCCOCCOCCOCCOCCO	.	.	3.2%	.	.	.
Cc1ccc(C)c(N2CCN(C(=O)CN3C(=O)COc4ccc(S(=O)(=O)N5CCOCC5)cc43)CC2)c1	-2.8	.	-4.3%	-24.8%	.	2.4%
CC[C@@H](C)CCCCC(=O)N[C@@H](CCNCS(=O)(=O)O)C(=O)N[C@H](C(=O)N[C@@H](CCNCS(=O)(=O)O)C(=O)N[C@H]1CCNC(=O)[C@H]([C@@H](C)O)NC(=O)[C@H](CCNCS(=O)(=O)O)NC(=O)[C@H](CCNCS(=O)(=O)O)NC(=O)[C@H](CC(C)C)NC(=O)[C@@H](CC(C)C)NC(=O)[C@H](CCNCS(=O)(=O)O)NC1=O)[C@@H](C)O	.	.	.	-2.3%	.	.
Cc1cn2c(=O)cc(COC(=O)COc3ccc(F)cc3)nc2s1	-5.3	.	0.6%	-4.3%	.	-5.3%
COc1ccccc1C(=O)Nc1ccnn1C1CCN(C(=O)c2ccoc2C)CC1	-62.8*	0.9%	-1.5%	5.7%	6.0%	-19.0%
CCOc1ncccc1C(=O)OC(C)C(=O)Nc1ccc(Cl)cn1 (configuration not stated)	12.2	.	-6.8%	-7.3%	-2.1%	-5.3%
CC(=O)Nc1ccc(OCCOc2ccc(NC(C)=O)cc2)cc1	13.8	-0.5%	-1.5%	-2.1%	-1.8%	-21.9%
C=CCN1CCN(C(c2ccc(Cl)cc2)c2nnnn2CCc2ccc(OC)c(OC)c2)CC1 (configuration not stated)	-100.7*	3.2%	2.0%	-5.1%	21.3%	-5.7%
CCCCc1ccc(NC(=O)CSc2nnc3[nH]c(=O)cc(C)n23)cc1	2.6	.	-6.4%	1.6%	.	13.3%
C/C(=N\NC(=O)C1CCCN(S(=O)(=O)c2ccccc2)C1)c1ccccn1 (configuration not stated)	-92.6*	-7.3%	-1.1%	?	-10.9%	-0.1%
COc1ccc(NC(=O)c2cnn(-c3ccc(C)c(C)c3)c2C2CCNCC2)cc1OC	-5.5	.	-13.0%	-18.7%	.	44.7µM*
COc1ccc(CC(=O)NCC(c2cccs2)S(=O)(=O)c2ccc(Cl)cc2)cc1 (configuration not stated)	?	.	-2.6%	-13.1%	.	11.2µM*
COc1cc(OC)c(NC(=O)c2ccc3c(c2)N(Cc2ccc(C)cc2)CCS3)cc1Cl	0.2	.	0.4%	-12.7%	.	2.7%
OCCCc1n[nH]c(=S)n1-c1ccccc1	39.3	-25.5%	-2.3%	-9.0%	-16.7%	44.7µM*
O=C(Nc1ccc(F)c(F)c1)c1ccco1	-78.1*	-10.2%	5.6%	20.8%	-24.3%	31.0%
O=C(c1cccc(S(=O)(=O)NCc2ccccc2)c1)N1CCN(Cc2ccccc2)CC1	-96.7*	1.8%	3.0%	-17.6%	-11.4%	-16.8%
O=C(CSc1c2c(nc3cc(Cl)ccc13)CCCC2)NCc1ccccc1Cl	-79.7*	.	2.7%	?	.	-4.9%
FC(F)(F)c1cnc(NNC(=S)Nc2ccc(Cl)cc2)c(Cl)c1	-98.6*	0.4%	-5.8%	-25.8%	14.7%	-12.6%
CC1CCC(C(C)C)C(OC(=O)Cn2c(-c3ccc(F)cc3)[n+](C)c3ccccc32)C1 (configuration not stated)	-102.4*	5.3%	4.4%	?	2.3%	-1.6%
COc1ccc(-n2c(SCC(=O)NCc3ccc(F)cc3)nc3c([nH]c4ccccc43)c2=O)cc1	-23.9	.	2.2%	-8.5%	.	8.6%
CC(=O)N=Cc1c(C)c(C#N)c(=O)n(C)c1O	14.3	8.89µM*	0.6%	5.5%	-2.8%	-20.8%
COc1ccccc1NC(=O)C1=C(C)NC(SCC(=O)Nc2ccc(C(=O)O)cc2)=C(C#N)C1c1cccs1 (configuration not stated)	-4.0	-5.5%	-26.0%	-3.2%	-2.3%	44.7µM*
CCC1OCCC=CC1C (configuration not stated)	.	1.8%[12.9 µM]	.	.	.	.
CN(C)c1ccc([C@@H]2[C@@H]([N+](=O)[O-])[C@H]3C=Cc4ccccc4N3[C@H]2C(=O)c2ccc(Cl)cc2)cc1	-66.9*	-13.9%	-5.4%	-23.5%	?	44.7µM*
SMILES	HCMV antiviral	FBPA Giardia inh	TbPYK inhibitor	FMDV antiviral	RE007 growth inh	Sm TGR inh
CSc1ccc(/C=C/C(=O)c2c(O)cc(C)oc2=O)cc1	-80.1*	-5.4%	-6.1%	-29.6%	-27.4%	-28.2%
Cc1ccc(-n2nc(C)c3c2OC(N)=C(C#N)C3c2ccco2)cc1 (configuration not stated)	90.3	-16.7%	-21.8%	54.8%	-17.4%	39.8µM*
Cc1ccc(NC(=O)c2cc(S(=O)(=O)NCCC3=CCCCC3)ccc2F)cc1F	-70.5*	-2.0%	0.8%	?	-7.8%	5.6%
CN1C/C(=C/c2cccnc2)C(=O)/C(=C/c2cccnc2)C1	-91.6*	-0.1%	-0.9%	3.16µM*	7.1%	?
CCOC(=O)c1cc(-c2ccc(F)cc2)n(CCC(=O)Nc2cc(OC)cc(OC)c2)c1C	0.0	.	2.9%[15.4 µM]	0.0%	.	10.4%
COc1cccc([C@@H]2Oc3ccc(Br)cc3C(=O)[C@H]2OC(=O)Nc2cc(OC)c(OC)c(OC)c2)c1	.	-8.5%	.	.	.	.
CCOC(=O)c1ccc(N2C(=O)CC(Sc3ncccn3)C2=O)cc1 (configuration not stated)	-14.4	-28.8%	-4.4%	3.5%	-5.1%	39.8µM*
Cc1ccccc1NC(=O)c1ccc(F)c(S(=O)(=O)N(C)C2CCCCC2)c1	-93.6*	.	1.0%	?	.	-4.0%
CCOC(=O)c1c(C)[nH]c(C)c1S(=O)(=O)N1CCN(c2cc(Cl)ccc2C)CC1	-89.6*	.	-2.0%	13.0%	.	-0.2%
O=[N+]([O-])c1ccc(C[n+]2cccc3ccccc32)cc1	-10.1	1.5%	-3.6%	-1.8%	-1.8%	0.8%
COc1cccc(CNC(=O)C2CCC(CNS(=O)(=O)c3ccc4c(c3)CCCC(=O)N4)CC2)c1 (configuration not stated)	13.5	.	-4.3%	-16.9%	.	6.7%
O=C(CN(C(=O)CCC(=O)Nc1nccs1)c1cccc(F)c1)NCc1ccc(F)cc1	-25.3	7.2%	-7.9%	4.3%	7.9%	-4.5%
